Screening results: PubChem BioAssay, National Center for Advancing Translational Sciences (NCATS)
Sampled rows, rich in hits. Any-hit rate of the full collection: about 3.9%.
Casp7 inh: caspase-7 (human) inhibition, allosteric or competitive. Potency, µM (titrated, usually from 57.5 µM), hits mostly inhibitors. P55210. recombinant caspase-7, Ac-DEVD-AFC fluorescence rate. hit rate 0.02% among 75,000. AID 889; active = well fitted inhibition curve with a large enough effect in the main read-out, with a control signal flat, not every such curve was filed as active; inconclusive = small, poorly fitted or top-dose-only effect, or a change in a side signal
Caspase-1 inhib: blocks human caspase-1 allosterically or competitively. Caspase-1 enzyme, Ac-WEHD-AFC fluorogenic rate. Potency, µM (titrated, usually from 57.5 µM), actives largely listed as inhibitors. AID 900. hit rate 0.03% among 75,000
Tau filament bind: tau filament binding; P10636; recombinant tau filaments, thioflavin S fluorescence, 15 h; filaments grown with octadecylsulfate alongside compound; Potency, µM (top dose mostly 57.1 µM); hit rate 2% among 71,000;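 note: actives lower thioflavin S fluorescence by blocking filaments or displacing dye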
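His-tagged recombinant human tau (exons 2, 3, 10; 1 uM final) fibrillized with 30 uM sodium octadecylsulfate, 15 h at 37 C, in pH 7.4 HEPES buffer with 10 uM thioflavine S and 5 mM DTT. Reduced ThS fluorescence (450/510 nm) marks activity.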
ALOX15 inhib: 15-hLO (ALOX15) enzyme inhibition | purified 15hLO-1, xylenol orange hydroperoxide absorbance | Potency, µM (titrated, usually from 57.1 µM), usual class: inhibitors | hit rate 1.4% among 74,000 | AID 887; note: nearly all actives have a fitted effect of over 55% in size
Target sequence (P16050 whole entry, looked up): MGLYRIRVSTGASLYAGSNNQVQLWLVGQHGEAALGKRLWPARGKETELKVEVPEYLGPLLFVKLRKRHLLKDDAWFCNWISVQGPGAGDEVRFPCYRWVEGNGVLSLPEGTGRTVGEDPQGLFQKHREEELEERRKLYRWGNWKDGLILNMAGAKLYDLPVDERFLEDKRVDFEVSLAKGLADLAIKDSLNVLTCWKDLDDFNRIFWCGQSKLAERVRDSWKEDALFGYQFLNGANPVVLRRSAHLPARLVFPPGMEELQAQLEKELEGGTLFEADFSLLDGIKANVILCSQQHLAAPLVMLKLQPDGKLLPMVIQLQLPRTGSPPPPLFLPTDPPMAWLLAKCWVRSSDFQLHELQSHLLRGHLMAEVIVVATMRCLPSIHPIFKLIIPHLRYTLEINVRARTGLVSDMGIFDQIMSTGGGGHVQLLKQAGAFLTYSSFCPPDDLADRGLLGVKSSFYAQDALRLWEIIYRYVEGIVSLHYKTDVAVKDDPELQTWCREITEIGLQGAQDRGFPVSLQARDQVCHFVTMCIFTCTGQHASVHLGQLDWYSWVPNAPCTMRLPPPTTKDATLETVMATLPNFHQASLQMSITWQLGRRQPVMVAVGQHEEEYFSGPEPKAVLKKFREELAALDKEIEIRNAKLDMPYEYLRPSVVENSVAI
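Purified human 15hLO-1 (40 nM) in 25 mM Hepes pH 7.5, 0.01% Triton X-100, preincubated 15 min RT with compound, then 50 uM arachidonic acid for 6 min. Hydroperoxide read by ferrous/xylenol orange, 30 min; 573/405 nm absorbance ratio gave progress.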
ERK AVP inh: vasopressin-driven ERK pathway inhibition | HEK293-V1b, vasopressin-stimulated pERK AlphaScreen | Potency, µM (top dose mostly 57.5 µM), hits mostly inhibitors | hit rate 0.99% among 72,000; note: nearly all actives have a fitted effect of over 55% in size
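Phosphorylated ERK1/2 detected via AlphaScreen bead proximity in lysates of V1b-expressing HEK293 cells given 25 nM vasopressin for 5 min after 30 min compound exposure (37 °C). AC50 from Hill equation; basal DMSO 0%, vasopressin 100%.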
Of the large screens only hits and unclear results are named; the others gave an inactive call. Unless noted, calls come from the whole dose curve; as a rule, active = well fitted curve in the direction sought with a large enough effect; inconclusive = small, poorly fitted or top-dose-only effect, or another doubt; inactive = no such curve, though single readings can be large; an effect the other way counts as inactive or inconclusive.

C[C@@]1(C(NC(=O)c2ccccc2)c2ccc(-c3ccccc3)cc2)C[C@H]1C1CCCCC1 (some centres not stated)	none (no result: ALOX15 inhib)
COC(=O)c1ccccc1NC(=O)CSc1nnnn1-c1ccc(C)cc1C	Tau filament bind 10µM, ALOX15 inhib inconclusive
C=CC1=C(C)C2=NC1=CC1=NC(=CC3=NC(=CC4=NC(=C2)C(C)=C4CCC(=O)O)C(CCC(=O)O)=C3C)C(C=C)=C1C.[Zn]	Tau filament bind 0.79µM, ALOX15 inhib 10µM
O=C(N/N=C\c1ccccc1O)c1ccccc1O	Tau filament bind 32µM, ERK AVP inh inconclusive
Cc1ccc(-c2nc3ncccn3c2NC2CCCC2)o1	Tau filament bind 13µM
Cc1cccc2cc(CN(Cc3ccco3)S(=O)(=O)c3ccc4c(c3)OCCO4)c(=O)[nH]c12	ERK AVP inh 10µM
O=C1NCCCc2c1oc1ccc(O)cc21	none
Cc1ccc2c(c1)c1c3n2CCN[C@H]3CCC1	Tau filament bind inconclusive, ERK AVP inh inconclusive
CC(=O)N1CCN(c2ccc(NCc3cccs3)cc2)CC1	Tau filament bind 25µM, ALOX15 inhib 13µM
Cc1nn(C)c(C)c1CNC(=O)c1cc2n(n1)C(C(F)(F)F)CC(c1cccs1)N2 (configuration not stated)	ERK AVP inh 32µM
CC(C)(C)NC[C@H](O)c1cc(O)cc(O)c1	Casp7 inh inconclusive
CC(=O)N1CCN(c2ccc(NCc3ccc(C)s3)cc2)CC1	Tau filament bind inconclusive, ALOX15 inhib 10µM
O=C(c1ccc(CSCc2ccccc2F)o1)N1CCN(c2ccc(N3CCOCC3)nn2)CC1	Casp7 inh inconclusive, Caspase-1 inhib inconclusive, ERK AVP inh 25µM
CCn1c2ccccc2c2cc(NC(=O)C3CCN(S(=O)(=O)c4cccs4)CC3)ccc21	none
CCc1cccc(NC(=O)Nc2cccs2)c1	Tau filament bind inconclusive, ALOX15 inhib 12.6µM
O=C1C(C2=C(O)c3ccccc3C2=O)=Nc2ccccc21	Tau filament bind 6.3µM
O=c1c(-c2cccc(F)c2)nc2cncnc2n1-c1ccccc1	none
CN1CC[C@H](CN2c3ccccc3Sc3ccccc32)C1	Tau filament bind 3.98µM
N=c1ccn2c(n1)O[C@@H]1[C@@H](O)[C@H](CO)O[C@H]12	none
Nc1cc(S(=O)(=O)O)ccc1O	none
CCOC(=O)SC1=N/C(=C\c2ccc(N(C)C)cc2)C(=O)S1	Tau filament bind 3.2µM, ERK AVP inh inconclusive
CS(=O)(=O)Nc1cccc(-c2ccc3ncnc(NCc4cccs4)c3c2)c1	ERK AVP inh 16µM
COc1ccc(-n2c(=O)c(-c3cn(C)c4ccccc34)nc3cnc(N4CCOCC4)nc32)cc1	Casp7 inh inconclusive (no result: Caspase-1 inhib)
CCOC(=O)c1c(C)oc2c1c1c(c3ccccc32)OCN(Cc2cccnc2)C1	ALOX15 inhib 2µM
Cc1cccc(N2CCN(C(=O)c3cn(C)c(=O)c4c3c3ccccc3n4C)CC2)c1C	ALOX15 inhib inconclusive, ERK AVP inh 20µM
O=C1O[C@@H]([C@@H](O)CO)[C@@H](O)[C@H]1O	none
COCCNC(=O)c1cc2c(=O)n3cccc(C)c3nc2n1C	none (no result: ERK AVP inh)
O=C(O)CNC(=O)c1ccccc1O	none
CCOc1ccc(-c2nc(C#N)c(N3CCCCCC3)o2)cc1	ERK AVP inh 20µM
COc1cccc(-c2nccc(NCCc3c[nH]c4ccc(OC)cc34)n2)c1	Tau filament bind 25µM, ERK AVP inh inconclusive
CCOc1ccc2nc(NCCNC(=O)CC)c(C#N)cc2c1	none
CCC(=O)Oc1ccc2c(C)cc(=O)oc2c1C	ERK AVP inh inconclusive
Cc1cc(C)c2[nH]c(=O)c(CN(CC3CCCO3)S(=O)(=O)c3ccc4c(c3)OCCO4)cc2c1 (configuration not stated)	ERK AVP inh inconclusive
C=CCn1cnc2c(c1=O)c1nc3ccccc3nc1n2/N=C/c1cccc(OC)c1	Tau filament bind 3.2µM
COC(=O)[C@H]1C[C@@H]1[C@H](NC(C)=O)c1ccccc1	none (no result: ALOX15 inhib)
O=C(Nc1cccc(F)c1)N1CCC2(CCNCC2)CC1	none
O=C(c1cc(C(F)(F)F)cc(C(F)(F)F)c1)N1CCC2(CC1)CN(c1ccccc1)C2	Tau filament bind inconclusive
CO/N=C(\C(=O)N[C@@H]1C(=O)N2C(C(=O)O)=C(CSc3nc(=O)c(O)nn3C)CS[C@@H]12)c1csc(N)n1	none
CCc1c2c(nc3c(C(C)C)cccc13)-c1cccc(=O)n1C2	none (no result: ALOX15 inhib)
O=S(=O)(Nc1ccc2c(c1)OCO2)c1ccc(Br)s1	Tau filament bind 20µM, ALOX15 inhib 25.1µM, ERK AVP inh inconclusive
Nc1ncnc2c1ncn2[C@H]1O[C@@H](C(=O)OCCO)[C@@H](O)[C@H]1O	none
CCOC(=O)/C(C#N)=C1/C=Cc2ccccc2N1CC	Tau filament bind 16µM, ERK AVP inh inconclusive
CC(=O)[C@H]1CC[C@@H]2[C@]1(C)CC=C1[C@]23C=C[C@]2(C[C@H](O)CC[C@@]12C)[C@H](C(=O)O)[C@@H]3C(=O)O	none
N#CCCn1c(=O)c(-c2ccc(Cl)cc2)nc2cnc(N3CCOCC3)nc21	Casp7 inh inconclusive (no result: Caspase-1 inhib)
Cc1ccc(-c2nc3ncccn3c2Nc2ccc3c(c2)OCO3)o1	Tau filament bind 13µM, ERK AVP inh inconclusive
N#CCCn1c(=O)c(-c2ccc(Cl)cc2)nc2cnc(N3CCNCC3)nc21	Casp7 inh inconclusive, Tau filament bind 4µM (no result: Caspase-1 inhib)
O=S1(=O)N[C@H]2CC[C@@H]3NS(=O)(=O)N[C@H]4CC[C@H](N1)N4S(=O)(=O)N23	Tau filament bind 3.2µM
N#CC1=C2SCN(Cc3ccco3)CN2C(=O)CC1c1ccc(Cl)cc1 (configuration not stated)	Tau filament bind inconclusive, ALOX15 inhib 13µM
CC(c1nnc(SCC(=O)c2c(N)n(C)c(=O)n(C)c2=O)n1-c1ccc(Cl)cc1)N(C)C (configuration not stated)	ERK AVP inh 40µM
Nc1nc2c(c(=O)[nH]1)CN(CCCN1CCOCC1)CN2	none
S=C1N[C@H](c2ccccc2)N[C@H](c2ccccc2)S1	none
Cc1ccc(NCc2nc3ccccc3n2C)cc1	ALOX15 inhib 16µM
CCn1c2ccccc2c2cc(NC(=O)Cc3ccc(S(=O)(=O)N4CCOCC4)s3)ccc21	Tau filament bind 6.3µM
Cc1ccc2c(c1)[nH]c1c(N3CCN(Cc4ccccc4)CC3)ncnc12	ERK AVP inh 16µM
COc1cc(/C=N/NC(=O)c2cc(-c3ccccc3)n[nH]2)cc(OC)c1OC	none (no result: Tau filament bind, ERK AVP inh)
O=C(CC(=O)c1cc(Cl)ccc1O)c1ccccc1	Tau filament bind 25µM, ALOX15 inhib inconclusive, ERK AVP inh inconclusive
CCCCCCC#Cc1cc(OC)c(OC)cc1C(N1CC(C)c2ccccc21)N1CC(C)c2ccccc21 (configuration not stated)	ALOX15 inhib inconclusive (no result: Tau filament bind)
COCC(=O)N1CCC2(CCCN(c3ccncc3)C2)CC1	none
CCn1c(=N)c(C(=O)NCc2cccnc2)cc2c(=O)n3cccc(C)c3nc21	Casp7 inh inconclusive (no result: Caspase-1 inhib)
O=C(CCc1ccccc1)Nc1cc(Cl)ccc1O	ALOX15 inhib inconclusive, ERK AVP inh inconclusive
O=C1C(C=Nc2ccccc2O)=C(O)c2ccccc21	Tau filament bind inconclusive, ERK AVP inh inconclusive
COCCN1C(=O)c2ccccc2C(C(=O)NCCCN2CCCC2=O)C1c1c[nH]c2ccccc12 (configuration not stated)	ALOX15 inhib 25.1µM
CCOc1ccc(OCC)c(NC(=O)C2CCN(S(=O)(=O)c3cccc4nonc34)CC2)c1	none
COC(=O)[C@@H]1CC[C@H](C)[C@@H](c2ccc(C)cc2)N1C(=O)c1ccc(/C=N\O[C@@H](C)CN2CCCc3nc(C)c(C)cc32)cc1	none (no result: Tau filament bind)
